Test results as given in PubChem BioAssay (NCI).
The panel holds about 83,000 compounds, 20% with a hit somewhere; the sample as a whole holds those more often.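 Results are percent growth after 48 hours of single-concentration exposure. 100 means growth as in untreated cells, lower positive values show inhibition; negative values down to -100 show cell death.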 Values without a mark were called inactive. Activity calls are given as the source filed them. How the source made its calls: active means growth percent below 10; inactive means the rest.

Assays:
Experiment in all cases: NCI-60 one-dose screen, 48 h (100 = growth as untreated, 0 = no growth, -100 = all killed)
Details in all cases: 10 µM unless noted
HCT-15 colon = tested on: HCT-15 colon
HT29 colon = tested on: HT29 colon
SNB-75 CNS = tested on: SNB-75 CNS
SNB-19 CNS = tested on: SNB-19 CNS
U251 CNS = tested on: U251 CNS
PC-3 prostate = tested on: PC-3 prostate
SK-MEL-5 melanoma = tested on: SK-MEL-5 melanoma
UACC-62 melanoma = tested on: UACC-62 melanoma
LOX IMVI melanoma = tested on: LOX IMVI melanoma
SK-MEL-28 melanoma = tested on: SK-MEL-28 melanoma
SK-MEL-2 melanoma = tested on: SK-MEL-2 melanoma
EKVX NSCLC = tested on: EKVX NSCLC
SN12C renal = tested on: SN12C renal
UO-31 renal = tested on: UO-31 renal
TK-10 renal = tested on: TK-10 renal
ACHN renal = tested on: ACHN renal
CAKI-1 renal = tested on: CAKI-1 renal
A498 renal = tested on: A498 renal
CCRF-CEM leukemia = tested on: CCRF-CEM leukemia
MOLT-4 leukemia = tested on: MOLT-4 leukemia

Compound	growth (HCT-15 colon)	growth (HT29 colon)	growth (SNB-75 CNS)	growth (SNB-19 CNS)	growth (U251 CNS)	growth (PC-3 prostate)	growth (SK-MEL-5 melanoma)	growth (UACC-62 melanoma)	growth (LOX IMVI melanoma)	growth (SK-MEL-28 melanoma)	growth (SK-MEL-2 melanoma)	growth (EKVX NSCLC)	growth (SN12C renal)	growth (UO-31 renal)	growth (TK-10 renal)	growth (ACHN renal)	growth (CAKI-1 renal)	growth (A498 renal)	growth (CCRF-CEM leukemia)	growth (MOLT-4 leukemia)
COc1ccc(-c2nc([C@@H](C)Sc3nc(N)cc(N)n3)c(C)s2)cc1OCCN1CCOCC1	103%	97.4%	91.9%	91.3%	91.8%	79.8%	82.2%	84.3%	95.8%	113%	104%	105%	99.8%	73.7%	104%	92.3%	90.6%	35.6%	83.7%	85.1%
CCOC(=O)c1cc(C(=O)c2ccc(OC)cc2)n2ccc(/C=C/c3cc[n+](CC(=O)c4ccc(OC)cc4)cc3)cc12	85.9%	16.5%	57.9%	31.3%	53.5%	64.1%	87.8%	99.5%	25.4%	103%	100%	87.8%	56.2%	72.7%	91.7%	70.2%	81.8%	67.6%	-22.5% (active)	49.8%
O=C1/C=C/[C@@H](O)[C@@H]2C[C@@H](O)C[C@H]2/C=C/CCC[C@H](CCc2ccc3ncccc3c2)O1	6.02% (active)	-19.6% (active)	33.2%	28.9%	21.7%	18.3%	-95.8% (active)	4.66% (active)	-66.5% (active)	-0.806% (active)	-18.3% (active)	3.05% (active)	6.22% (active)	-0.158% (active)	-23.9% (active)	5.12% (active)	-10.2% (active)	-36.4% (active)	7.39% (active)	-35.7% (active)
Brc1ccc2[nH]cc(-c3cncn3CCc3ccccc3)c2c1	52.8%	65.6%	36.7%	65.6%	55.7%	53.9%	10.4%	52.9%	64.1%	69.6%	55.8%	36.6%	59.1%	52.7%	-60.4% (active)	65.7%	35.4%	29.3%	57.9%	48.6%
O=C1Nc2ccc(F)cc2/C1=C\c1c(-c2ccccc2)nc2ccccn12	51.9%	52.1%	61.6%	75.4%	82.7%	67.5%	61.5%	60.7%	64.1%	85.1%	63.7%	61.8%	80.4%	46.6%	81%	53.4%	34.3%	43.1%	57.7%	51%
COc1cc(/C=C\c2cc(OC)c(OC)c(OC)c2)cc(NC(=O)/C=C/c2cc(OC)c(OC)c(OC)c2)c1OC	34.6%	32%	51.8%	72%	71%	29.3%	-45.3% (active)	29.7%	35.5%	47.6%	47%	47.6%	66.9%	24.9%	71.3%	52.7%	22.7%	41.5%	25.8%	30.9%
Cc1ccc(C(=O)/C(=C/c2ccc([N+](=O)[O-])cc2)SCc2ccc(Cl)cc2)cc1	8.64% (active)	-22.7% (active)	84.8%	34.1%	-56.3% (active)	63.3%	91%	65.9%	0.133% (active)	90.9%	91.5%	89%	70.3%	48.2%	90.8%	91.1%	74.8%	81%	8.74% (active)	19.8%
CCN(CC)CCOc1ccc(NC(=O)C(C(C)C)N2C(=O)/C(=C/c3ccc(Br)cc3)SC2=S)cc1 (centres undefined)	-40.9% (active)	-5.87% (active)	66%	57.6%	71.7%	64.5%	89.2%	95.3%	62.9%	89%	101%	90%	73.3%	74.5%	95.6%	62.1%	81%	99.5%	-16.7% (active)	3.96% (active)
O=c1c2c(c(=O)n1O)c1c3ccc[nH]c3nc1c1nc3[nH]cccc3c12	97%	89.7%	87%	70.8%	64.6%	67.7%	85.8%	63%	72.6%	96.2%	99.4%	93.4%	80.5%	91%	117%	88.3%	68.9%	94.5%	28.5%	43.7%
Cc1ccc(-c2csc(NC(=O)CSc3nc(-c4ccccc4)cc(=O)[nH]3)n2)cc1	94.5%	102%	96.1%	87.5%	92.2%	86.5%	87.4%	70%	96.5%	97.5%	89.4%	90.9%	94.9%	76%	108%	91.7%	90.7%	97.8%	88.8%	74.2%
Cc1ccc(-c2nc3ccccn3c2/C=C2/C(=O)Nc3cc(Cl)ccc32)cc1	53.3%	66.5%	61.8%	87.5%	96.4%	70.1%	71.9%	74.1%	53.8%	91.8%	87.7%	91.9%	77.5%	62.5%	120%	92.3%	62.6%	98.2%	56.2%	53.4%
COc1cc(C2=NN(C(C)=O)C(c3cc(OC)c(OC)c(OC)c3)C2)ccc1O (centres undefined)	4.31% (active)	8.21% (active)	4.64% (active)	34.9%	7.85% (active)	13.1%	6.65% (active)	15.3%	34.7%	68.2%	37.9%	34.8%	34.2%	31.8%	47.5%	30.5%	46.4%	-14.4% (active)	-16.5% (active)	0.196% (active)
O=C(/C=C(/C=C/c1coc2ccccc12)OB(F)F)/C=C/c1coc2ccccc12	95.1%	100%	98%	89.1%	84.6%	86.2%	105%	88.9%	84.9%	101%	91.6%	108%	97.4%	87.7%	117%	101%	105%	–	72.6%	85.5%
O=C(CNCCN1CCOCC1)N1c2cccc3cccc(c23)N(C(=O)CNCCN2CCOCC2)C1c1cn(-c2ccccc2)nc1-c1cccc([N+](=O)[O-])c1	43.6%	7.37% (active)	57.9%	77.1%	55.2%	62.4%	57.7%	94.8%	53.9%	64%	96.5%	84.6%	79.4%	65.1%	108%	88.7%	66%	84.5%	17.5%	48.5%
CCOC(=O)c1cc(C(=O)c2ccc(Br)cc2)n2ccc(/C=C/c3cc[n+](CC(=O)c4ccc(OC)cc4)cc3)cc12	70.7%	34.3%	93.7%	89.1%	101%	83.8%	95.3%	92.7%	81%	106%	105%	95.3%	78%	77.6%	116%	93.6%	93.2%	92%	-23.7% (active)	68.3%
